# Legend:
# Test in all cases: PBM binding z-score (relative to random genomic background probes); higher = stronger binding; sequences stand for … in GC…GCGATTGACAGCGTAGAATGAAGG
# [1] = test system: RARb homodimer (NR concentration 270 nM)
# Outline: (§1)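 Binding z-scores were set against random background probes. The data came from custom Agilent 4×180K protein-binding microarrays carrying double-stranded probes with 34-nt variable regions, incubated 1 h with ligand-free nuclear receptor dimers. Partner-specific antibodies detected binding, and scanned fluorescence was regression-normalized.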
# [2] = test system: RARg:RXRa (NR concentration 270 nM, RXRa partner concentration 90 nM)
# Outline: as §1
# [3] = test system: RARg homodimer (NR concentration 270 nM)
# Outline: as §1
# [4] = test system: RXRa DBDmut IVT, anti-RXR (DBD mutation: RXRa K156A/R161A, NR concentration 90 nM)
# Outline: as §1
# [5] = test system: RXRa homodimer (NR concentration 180 nM)
# Outline: as §1
# [6] = test system: THRa:RXRa (NR concentration 90 nM, RXRa partner concentration 90 nM)
# Outline: as §1
# [7] = test system: THRa homodimer (NR concentration 90 nM)
# Outline: as §1
# [8] = test system: VDR:RXRa (NR concentration 270 nM, RXRa partner concentration 90 nM)
# Outline: as §1
# [9] = test system: VDR homodimer (NR concentration 270 nM)
# Outline: as §1
Sequence,PBM binding z-score [1],PBM binding z-score [2],PBM binding z-score [3],PBM binding z-score [4],PBM binding z-score [5],PBM binding z-score [6],PBM binding z-score [7],PBM binding z-score [8],PBM binding z-score [9]
CGAACTAGGTCAGAACAGGAAAGTGAAGGATGAT,1.61,2.35,2.9,0.506,1.07,1.29,0.124,0.0955,-0.115
CAAACTAGGTCAAGGACAAAGTCGGTTTGTGCCA,3.2,3.97,4.91,1.39,2.52,3.58,2.25,1.79,0.988
CAAACTAGGTCATGGTCAAAGTCGGTTTGTGCCA,3.44,3.83,4.77,1.45,3.08,3.04,1.5,2.18,1.15
CGTCCAAGGTCAATGCTCGGTCAGTGAAAGCATT,4.62,6.85,6.5,3.69,5.11,3.71,2.09,4.21,2.86
GTAACGAGGGCAAGTTGATAGCAGAGTTTGATGG,1.71,1.66,1.86,2.07,0.851,1.36,0.0846,1.09,2.23
GCTAGCAGGCCATTTGGGTTACTCAATGACGGGC,-0.137,-0.0989,0.178,-0.102,0.0436,0.307,-0.64,-0.436,-0.276
ATATCAAGGTGATCGTGAGGTCGTTGATACTAAC,1.5,2.42,1.24,0.829,1.61,3.46,2.27,3.33,2.79
CAAACTAGGTCAAGAGGTCAAAGTCCGCTTCCCG,5.9,8.2,8.13,2.89,8.25,4.44,2.61,6.26,4.47
TCTATTAGTTGATTAGGGCAACGGAAACAGCGGA,0.377,0.729,0.882,0.972,0.448,0.578,0.239,0.621,0.264
AGTCTAAGTTCACTAGGTAACGTAAGATTCAGCT,2.21,3.35,3.69,4.47,2.31,2.27,0.878,3.59,4.71
TCTATTAGTTGGTTAGGGCAACCGAAACAGCGGA,0.686,0.47,0.667,0.779,0.412,0.638,0.431,0.428,0.587
TCCAGTTGGTCAAAGGTCACACACTCGAAATGCG,4.95,7.17,6.07,2.25,7.96,4.08,2.47,5.31,2.99
GCTTACGCGTCAAAGGTTATAGCATGAATAGAAT,0.965,1.43,0.64,0.189,3.35,1.65,-0.774,1.12,-0.203
CGTGCAAGGTCAAAGGTCAGTGAAGAGATGACGG,5.61,8.84,8.41,4.08,10.3,4.91,2.23,6.7,3.9
CGAACGAGGGCATGCGTTGATAGCAAATGCCGAT,0.766,1.03,1.55,2.39,0.91,0.988,-0.0968,0.672,1.21
TCATATAGGTAAAAAGGTGAAAGTCCGTAAGTTA,2.04,2.48,1.06,1.71,2.42,1.55,0.644,1.61,0.718
CCGAGTTGGTCAGGAGGTCACACACCGGATATGA,4.31,5.33,4.41,1.8,4.96,3.47,2.02,4.19,3.09
GCGACTGGGGTAAAGCAGGTTACCATAAGGTTGG,0.792,0.464,0.108,-0.286,1.03,2.59,0.334,1.15,-0.11
TCTGCTAGGTAAGTTGGTCAGCTAACGAGCTGCC,-0.545,-0.54,-0.71,0.107,-0.613,-0.549,-0.918,-0.464,-0.989
GATACAGGGTCATGGCCAGAGTACGCGTATTGAT,3.44,5.62,5.09,2.44,6.72,3.78,0.968,4.83,2.77
ATCTCAAGGTAAGACTCAGTTCAGTGAAGAACGC,0.641,0.668,0.469,0.363,0.542,1.36,0.884,1.27,1.5
TCTGCTAGGTTAACGATGGTCAGCTAATCTGCTA,0.605,0.561,0.688,0.00765,0.42,1,-1.07,-0.0905,-0.957
TCATATAGGTAAAGGTGAAACTCGAACGATATGA,1.6,1.84,1.54,0.648,2.47,1.57,-0.601,0.901,-0.375
ACTATTAGTTGAGACGAGGGCTACCGATAGGTTG,-0.26,0.564,0.518,0.406,0.235,0.224,-0.838,-0.103,-0.209
ACAGCCAGGTGAGTGAAGGTAACTCAGCTGGACG,-0.424,-0.155,-0.0105,-0.98,-0.177,1.46,-0.534,-0.635,-0.751
TAGCCTAGGTCAGATCGGGCCCGTATACGCTATA,1.94,2.58,3.06,-0.297,1.37,2.39,0.0174,0.22,-0.316

Sequence,PBM binding z-score [1],PBM binding z-score [2],PBM binding z-score [3],PBM binding z-score [4],PBM binding z-score [5],PBM binding z-score [6],PBM binding z-score [7],PBM binding z-score [8],PBM binding z-score [9]
TCTGCTAGGTCAGTTGGACAGCTAACGAGCTGCC,1.99,2.24,3.47,0.472,0.621,1.12,-0.399,-0.155,-0.808
CGTCCAAGGTCACTGCTAGGTCAGTGAAAGCATT,4.78,7.45,7.04,3.66,5.2,4.48,3.39,5.09,3
CCTAGTTGGTCAGGCGGTCACACACCGGATATGA,2.12,1.41,1.67,-0.336,0.344,0.232,0.129,0.0126,0.3
ATCTCTAGGTAACAAGTTCAGTGCAAGAGAGGAC,1.96,1.28,1.46,0.886,0.703,2.19,1.03,1.79,3.19
TCTGCTAGGTCAGTTGGTCAGCTACCGAGCTGCC,2.77,2.45,3.07,0.34,0.83,1.22,-0.00528,0.106,-0.907
ATATGCAGGTTAAGGGTCATTCAGGTTGGTTCGC,3.97,4.66,3.52,2.24,6.59,3.64,1.26,5.68,4.45
CCGACTGGGGCATAAAGGTTACCATACCATCCGG,2.16,1.92,1.79,-0.788,1.63,1.19,-0.376,1.4,0.423
TAGCCTTGGTCATTGGGCCAGTATAGTACGCATC,0.501,0.238,0.477,-0.637,0.0749,-0.206,-0.231,-0.419,-0.72
TCTATTAGTTGATTATGGCAACCGAAACAGCGGA,-0.245,0.408,0.199,1.38,0.509,0.165,0.396,1.08,0.715
ACTAGCAGGCCAAGGGTCCCTCAAGATTAGTCCG,0.0685,-0.0773,-0.0696,-0.495,-0.0168,-0.255,-0.726,-0.454,-0.484
CGTCCAAGGTCAAAGGTCAGTGACGAGATGACGG,5.47,8.79,8.22,3.93,10.5,4.85,2.69,6.67,3.54
AGTCAAAGTTCATCTAGGCAACGTAAGATATGCT,3.91,5.49,6.04,4.78,4.97,2.22,-0.142,4.9,4.64
AATAGCAGGCCAAGTTTGGGTCACTCAAACAAAG,2.31,2.53,1.67,-0.564,0.964,2.63,0.748,0.703,0.388
AGTCAAAGTTCAGGACGAGGTAACGTACAGCACG,3.47,4.77,4.74,2.99,2.92,3.9,1.82,2.88,2.1
CAAACTAGGTCAAGGTCAAGGTCGGTTTGTGCCA,5.4,6.25,7.34,2.79,6.62,4.54,4.73,5.24,4.06
TCAGTCAGGTGAAGGTAACTCAGGTACGCAGTCG,0.729,0.735,0.793,0.667,0.742,2.32,1.34,0.652,-0.131
ATACCAAGGTGATCGTGAGGTCGTAGATACTAAC,1.56,2.26,1.03,-0.0325,1.76,3.54,2.52,2.42,1.86
TCTTGTAGATCTAAGGTTAAGAAAGCCGAAGCCT,0.513,0.36,0.019,1.06,1.21,2.16,1.26,0.651,-0.0148
CCTAGCAAGCCAATCTGGGTCACTCAAGGCTTGA,1.9,0.58,0.537,-0.0119,0.781,2.99,0.441,0.396,0.0159
CAAACTAGGTCAAAGGACAAAGTCGAGCCAACCA,3.11,4.32,4.77,1.7,3.31,2.92,0.809,1.96,0.753
TAGCCTAGGTCATGCGCCAGTATACCACGCGAAC,2.94,3.96,4.3,0.931,3.24,3,1.31,2.01,0.653
CCTACTAGGCCAAGGTCATTGATCAGTCAAAGCA,3.74,3.86,3.68,2.31,3.64,3.52,3.01,3.48,3.34
CGTACTGGGCCATTCAGAGGTCATTGATCATATG,4.23,4.62,3.63,1.64,3.95,3.33,1.54,4.27,3.81
TCTGATAGGTCAGTTGGTCAGCTAACGAGCTGCC,2.94,3.32,4,1.1,2.15,0.722,-0.367,0.777,-0.342
CATACAGGGTCAGTTAGGCCAGAGTAGGGACGGC,2.87,3.61,3.84,1.68,2.94,2.77,1.04,3.05,1.69
TCTTGTAGATCAAGCAGCTTAAGAAAGCCTGAGT,-0.672,-0.336,-0.59,0.402,-0.293,-0.48,-0.676,0.0668,-0.394

# Reference: the supplement of paper PMC6555819
